{
  "source": "the supplement of paper PMC8728848",
  "test_in_all_cases": "glycan array binding signal (z-score within array); higher = stronger binding",
  "settings_in_all_cases": "glycan notation: IUPAC condensed, linker removed",
  "key": {"[1]": {"target": "Gal(b1-4)GlcNAc(b1-3)Gal(b1-4)GlcNAc(b1-3)Gal(b1-4)GlcNAc(b1-2)[Gal(b1-4)GlcNAc(b1-3)Gal(b1-4)GlcNAc(b1-3)Gal(b1-4)GlcNAc(b1-6)]Man(a1-6)[Gal(b1-4)GlcNAc(b1-3)Gal(b1-4)GlcNAc(b1-3)Gal(b1-4)GlcNAc(b1-2)Man(a1-3)]Man(b1-4)GlcNAc(b1-4)[Fuc(a1-6)]GlcNAc", "outline": "(§1)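 Glycan array data came from 3228 arrays in the Consortium for Functional Glycomics database, and only arrays with an available protein sequence were kept. Glycan names were put into IUPAC-condensed notation, and columns mapping to the same glycan were averaged. The binding signal is a within-array Z-score, averaged across arrays of one protein sequence run at different concentrations or buffers and across linkers. A negative Z-score can be read as non-binding.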"}, "[2]": {"target": "Gal(b1-4)GlcNAc(b1-3)Gal(b1-4)GlcNAc(b1-3)Gal(b1-4)GlcNAc(b1-3)Gal(b1-4)GlcNAc(b1-2)[Gal(b1-4)GlcNAc(b1-3)Gal(b1-4)GlcNAc(b1-3)Gal(b1-4)GlcNAc(b1-3)Gal(b1-4)GlcNAc(b1-6)]Man(a1-6)[Gal(b1-4)GlcNAc(b1-3)Gal(b1-4)GlcNAc(b1-3)Gal(b1-4)GlcNAc(b1-3)Gal(b1-4)GlcNAc(b1-2)Man(a1-3)]Man(b1-4)GlcNAc(b1-4)[Fuc(a1-6)]GlcNAc", "outline": "as §1"}, "[3]": {"target": "Gal(b1-4)GlcNAc(b1-3)Gal(b1-4)GlcNAc(b1-3)Gal(b1-4)GlcNAc(b1-3)Gal(b1-4)GlcNAc(b1-3)Gal(b1-4)GlcNAc(b1-2)Man(a1-3)[Gal(b1-4)GlcNAc(b1-3)Gal(b1-4)GlcNAc(b1-3)Gal(b1-4)GlcNAc(b1-3)Gal(b1-4)GlcNAc(b1-3)Gal(b1-4)GlcNAc(b1-2)Man(a1-6)]Man(b1-4)GlcNAc(b1-4)GlcNAc", "outline": "as §1"}, "[4]": {"target": "Gal(b1-4)GlcNAc(b1-3)Gal(b1-4)GlcNAc(b1-3)Gal(b1-4)GlcNAc(b1-3)Gal(b1-4)GlcNAc(b1-3)Gal(b1-4)GlcNAc(b1-2)Man(a1-3)[Gal(b1-4)GlcNAc(b1-3)Gal(b1-4)GlcNAc(b1-3)Gal(b1-4)GlcNAc(b1-3)Gal(b1-4)GlcNAc(b1-3)Gal(b1-4)GlcNAc(b1-2)Man(a1-6)]Man(b1-4)GlcNAc(b1-4)[Fuc(a1-6)]GlcNAc", "outline": "as §1"}, "[5]": {"target": "Gal(b1-4)GlcNAc(b1-3)Gal(b1-4)GlcNAc(b1-3)Gal(b1-4)GlcNAc(b1-3)Gal(b1-4)GlcNAc(b1-3)Gal(b1-4)GlcNAc(b1-2)[Gal(b1-4)GlcNAc(b1-3)Gal(b1-4)GlcNAc(b1-3)Gal(b1-4)GlcNAc(b1-3)Gal(b1-4)GlcNAc(b1-3)Gal(b1-4)GlcNAc(b1-6)]Man(a1-6)[Gal(b1-4)GlcNAc(b1-3)Gal(b1-4)GlcNAc(b1-3)Gal(b1-4)GlcNAc(b1-3)Gal(b1-4)GlcNAc(b1-3)Gal(b1-4)GlcNAc(b1-2)Man(a1-3)]Man(b1-4)GlcNAc(b1-4)[Fuc(a1-6)]GlcNAc", "outline": "as §1"}, "[6]": {"target": "Gal(b1-4)GlcNAc(b1-3)Gal(b1-4)GlcNAc(b1-3)GalNAc", "outline": "as §1"}, "Gal3S(b1-3)GalNAc": {"target": "Gal3S(b1-3)GalNAc", "outline": "as §1"}, "Gal3S(b1-4)Glc6S": {"target": "Gal3S(b1-4)Glc6S", "outline": "as §1"}, "[7]": {"target": "Gal3S(b1-4)[Fuc(a1-3)]GlcNAc", "outline": "as §1"}, "Gal6S(b1-3)GlcNAc": {"target": "Gal6S(b1-3)GlcNAc", "outline": "as §1"}, "[8]": {"target": "GalNAc(b1-3)Gal(a1-6)Gal(b1-4)Glc", "outline": "as §1"}, "GlcA(b1-6)Gal": {"target": "GlcA(b1-6)Gal", "outline": "as §1"}, "[9]": {"target": "GlcNAc(b1-2)Man(a1-3)[GlcNAc(b1-2)Man(a1-6)]Man(b1-4)GlcNAc(b1-4)GlcNAc", "outline": "as §1"}, "[10]": {"target": "GlcNAc(b1-2)[GlcNAc(b1-4)]Man(a1-3)[GlcNAc(b1-4)][GlcNAc(b1-2)Man(a1-6)]Man(b1-4)GlcNAc(b1-4)GlcNAc", "outline": "as §1"}, "[11]": {"target": "GlcNAc(b1-2)[GlcNAc(b1-4)]Man(a1-3)[GlcNAc(b1-4)][GlcNAc(b1-2)[GlcNAc(b1-6)]Man(a1-6)]Man(b1-4)GlcNAc(b1-4)GlcNAc", "outline": "as §1"}, "[12]": {"target": "GlcNAc(b1-2)[GlcNAc(b1-6)]Man(a1-6)[GlcNAc(b1-2)Man(a1-3)]Man(b1-4)GlcNAc(b1-4)GlcNAc", "outline": "as §1"}, "[13]": {"target": "GlcNAc(b1-3)Gal(b1-4)GlcNAc(b1-3)Gal(b1-4)GlcNAc(b1-3)Gal(b1-4)GlcNAc(b1-2)[GlcNAc(b1-3)Gal(b1-4)GlcNAc(b1-3)Gal(b1-4)GlcNAc(b1-3)Gal(b1-4)GlcNAc(b1-6)]Man(a1-6)[GlcNAc(b1-3)Gal(b1-4)GlcNAc(b1-3)Gal(b1-4)GlcNAc(b1-3)Gal(b1-4)GlcNAc(b1-2)Man(a1-3)]Man(b1-4)GlcNAc(b1-4)[Fuc(a1-6)]GlcNAc", "outline": "as §1"}, "[14]": {"target": "GlcNAc(b1-3)Gal(b1-4)GlcNAc(b1-3)Gal(b1-4)GlcNAc(b1-3)Gal(b1-4)GlcNAc(b1-3)Gal(b1-4)GlcNAc(b1-2)Man(a1-3)[GlcNAc(b1-3)Gal(b1-4)GlcNAc(b1-3)Gal(b1-4)GlcNAc(b1-3)Gal(b1-4)GlcNAc(b1-3)Gal(b1-4)GlcNAc(b1-2)Man(a1-6)]Man(b1-4)GlcNAc(b1-4)[Fuc(a1-6)]GlcNAc", "outline": "as §1"}, "[15]": {"target": "GlcNAc(b1-3)Gal(b1-4)GlcNAc(b1-3)Gal(b1-4)GlcNAc(b1-3)Gal(b1-4)GlcNAc(b1-3)Gal(b1-4)GlcNAc(b1-2)[GlcNAc(b1-3)Gal(b1-4)GlcNAc(b1-3)Gal(b1-4)GlcNAc(b1-3)Gal(b1-4)GlcNAc(b1-3)Gal(b1-4)GlcNAc(b1-6)]Man(a1-6)[GlcNAc(b1-3)Gal(b1-4)GlcNAc(b1-3)Gal(b1-4)GlcNAc(b1-3)Gal(b1-4)GlcNAc(b1-3)Gal(b1-4)GlcNAc(b1-2)Man(a1-3)]Man(b1-4)GlcNAc(b1-4)[Fuc(a1-6)]GlcNAc", "outline": "as §1"}, "[16]": {"target": "GlcNAc(b1-3)[GlcNAc(b1-6)]GlcNAc", "outline": "as §1"}, "[17]": {"target": "Man(a1-2)Man(a1-2)Man(a1-3)[Man(a1-2)Man(a1-6)[Man(a1-3)]Man(a1-6)]Man(b1-4)GlcNAc(b1-4)GlcNAc", "outline": "as §1"}, "[18]": {"target": "Man(a1-2)Man(a1-6)[Man(a1-3)]Man(a1-6)[Man(a1-2)Man(a1-2)Man(a1-3)]Man(b1-4)GlcNAc(b1-4)GlcNAc", "outline": "as §1"}, "[19]": {"target": "Man(a1-3)[Man(a1-6)]Man(a1-6)[Man(a1-2)Man(a1-3)]Man(b1-4)GlcNAc(b1-4)GlcNAc", "outline": "as §1"}, "[20]": {"target": "Neu5Ac(a2-3)Gal(b1-3)[Fuc(a1-4)]GlcNAc(b1-3)Gal(b1-4)[Fuc(a1-3)]GlcNAc", "outline": "as §1"}, "[21]": {"target": "Neu5Ac(a2-3)Gal(b1-4)GlcNAc(b1-2)Man(a1-3)[GlcNAc(b1-2)Man(b1-4)GlcNAc(b1-2)Man(a1-6)]Man(b1-4)GlcNAc(b1-4)GlcNAc", "outline": "as §1"}, "[22]": {"target": "Neu5Ac(a2-3)Gal(b1-4)GlcNAc(b1-3)Gal(b1-4)GlcNAc(b1-3)GalNAc", "outline": "as §1"}, "[23]": {"target": "Neu5Ac(a2-3)Gal(b1-4)[Fuc(a1-3)]GlcNAc", "outline": "as §1"}, "[24]": {"target": "Neu5Ac(a2-3)[GalNAc(b1-4)]Gal(b1-4)GlcNAc", "outline": "as §1"}, "[25]": {"target": "Neu5Ac(a2-6)Gal(b1-4)GlcNAc(b1-2)[Neu5Ac(a2-6)Gal(b1-4)GlcNAc(b1-6)]Man(a1-6)[Neu5Ac(a2-6)Gal(b1-4)GlcNAc(b1-2)Man(a1-3)][GlcNAc(b1-4)]Man(b1-4)GlcNAc(b1-4)GlcNAc", "outline": "as §1"}, "[26]": {"target": "Neu5Ac(a2-8)Neu5Ac(a2-8)Neu5Ac(a2-3)Gal(b1-4)Glc", "outline": "as §1"}},
  "note": "This is one part of a sample in which the strongest signals are shown more often than they occur.",
  "data": [
    {"binder": "Gal 7 (Homo sapiens) (protein) MSNVPHKSSLPEGIRPGTVLRIRGLVPPNASRFHVNLLCGEEGGSDAALHFNPRLDTSEVVFNSKEGGSWGREERGPGVPFGRGQPFEVLIIASDDGFKAVVGDAQYHHFRHRLPLARVRLVEVGGDVQLDSVRIF", "values": [
      {"measurement": "glycan array binding signal (z-score)", "setting": "[1]", "result": 4.93},
      {"measurement": "glycan array binding signal (z-score)", "setting": "[2]", "result": 5.2},
      {"measurement": "glycan array binding signal (z-score)", "setting": "[3]", "result": 4.95},
      {"measurement": "glycan array binding signal (z-score)", "setting": "[4]", "result": 4.93},
      {"measurement": "glycan array binding signal (z-score)", "setting": "[5]", "result": 5.14},
      {"measurement": "glycan array binding signal (z-score)", "setting": "[6]", "result": -0.127},
      {"measurement": "glycan array binding signal (z-score)", "setting": "Gal3S(b1-3)GalNAc", "result": 0.538},
      {"measurement": "glycan array binding signal (z-score)", "setting": "Gal3S(b1-4)Glc6S", "result": 2.04},
      {"measurement": "glycan array binding signal (z-score)", "setting": "[7]", "result": -0.312},
      {"measurement": "glycan array binding signal (z-score)", "setting": "Gal6S(b1-3)GlcNAc", "result": -0.324},
      {"measurement": "glycan array binding signal (z-score)", "setting": "[8]", "result": -0.319},
      {"measurement": "glycan array binding signal (z-score)", "setting": "GlcA(b1-6)Gal", "result": -0.332},
      {"measurement": "glycan array binding signal (z-score)", "setting": "[9]", "result": -0.324},
      {"measurement": "glycan array binding signal (z-score)", "setting": "[10]", "result": -0.311},
      {"measurement": "glycan array binding signal (z-score)", "setting": "[11]", "result": -0.33},
      {"measurement": "glycan array binding signal (z-score)", "setting": "[12]", "result": -0.2},
      {"measurement": "glycan array binding signal (z-score)", "setting": "[13]", "result": 5.04},
      {"measurement": "glycan array binding signal (z-score)", "setting": "[14]", "result": 4.94},
      {"measurement": "glycan array binding signal (z-score)", "setting": "[15]", "result": 5.06},
      {"measurement": "glycan array binding signal (z-score)", "setting": "[16]", "result": -0.33},
      {"measurement": "glycan array binding signal (z-score)", "setting": "[17]", "result": -0.333},
      {"measurement": "glycan array binding signal (z-score)", "setting": "[18]", "result": -0.185},
      {"measurement": "glycan array binding signal (z-score)", "setting": "[19]", "result": -0.158},
      {"measurement": "glycan array binding signal (z-score)", "setting": "[20]", "result": -0.197},
      {"measurement": "glycan array binding signal (z-score)", "setting": "[21]", "result": -0.355},
      {"measurement": "glycan array binding signal (z-score)", "setting": "[22]", "result": -0.259},
      {"measurement": "glycan array binding signal (z-score)", "setting": "[23]", "result": -0.305},
      {"measurement": "glycan array binding signal (z-score)", "setting": "[24]", "result": -0.248},
      {"measurement": "glycan array binding signal (z-score)", "setting": "[25]", "result": -0.274},
      {"measurement": "glycan array binding signal (z-score)", "setting": "[26]", "result": -0.015}
    ]}
  ]
}
